Compound activity as filed in PubChem BioAssay.
HIV RNase H inh-1 – HIV-1 RT RNase H inhibitors, primary screen, biochemical, fluorescence | Gag-Pol polyprotein (Human immunodeficiency virus type 1 group M subtype B (isolate … | RT-RNase H RNA/DNA duplex cleavage | inhibition, % at 10 µM | actives 1.9% (n = 65,000); in the data active means inhibition above about 50%
HIV RNase H inh-2 – HIV-1 RT RNase H inhibitors, retest, confirmation, biochemical | actives 39% (n = 1,000) | inhibition, % at 10 µM | Recombinant RT RNase H, fluorescent RNA/DNA duplex cleavage | shares compounds with HIV RNase H inh-1; in the data active means inhibition above about 48%; inconclusive means no clear call, values can overlap the other calls
* = called active by the depositor; ? = inconclusive. The entries come from a sample that favours hits as a whole.

SMILES	HIV RNase H inh-1	others
CCCCn1c(N)c(N(CCOC)C(=O)CSc2nc3ccc(C)cc3[nH]2)c(=O)[nH]c1=O	6
c1cncc(-c2nc(-c3ccc4c(c3)OCO4)cs2)c1	-42
Cc1cc(NC(=O)CSc2ccc(-c3nc4cc(C)c(C)cc4[nH]3)cn2)no1	70*	HIV RNase H inh-2=72*
CCC(=O)N1CCc2cc(Br)cc(S(=O)(=O)N3CCN(c4ccccn4)CC3)c21	45
COc1ccc(OC)c(S(=O)(=O)N2CCCc3ccccc32)c1	-45
Cn1c(=O)c2c(SCc3ccccc3)nc(-c3ccco3)nc2n(C)c1=O	52*	HIV RNase H inh-2=13
Clc1cc(NCc2cccs2)ccc1N1CCOCC1	2
O=C(NCc1ccco1)c1ccc(COCC(F)(F)F)cc1	-10
O=C(CN1CCC(n2nnc3cc(F)ccc32)CC1)NCc1ccco1	-2
Cc1ccc(/C=c2\sc3nc(-c4cccs4)nn3c2=O)o1	45
O=C(CCS(=O)(=O)c1ccccc1)Nc1nc2c(s1)COc1ccccc1-2	19
Cc1cccc2nc(Cn3c(=O)n(CCC(=O)NCc4ccco4)c(=O)c4ccccc43)cc(=O)n12	-15
CCOC(=O)N1CCN(C(=O)CN(c2ccc(OCc3ccccc3)cc2)S(C)(=O)=O)CC1	3
CCCc1cc(C(N)=O)c(NC(=O)c2ccco2)s1	48
CC(C)(C)n1nnnc1C(c1cc2cc3c(cc2[nH]c1=O)OCCO3)N1CCSCC1 (centres undefined)	4
CCn1c(SCc2c(F)cccc2Cl)nnc1-c1ccco1	-6
COc1ccc2c(c1OC)C(=O)NC(C)=C(C(=O)OC(C)(C)C)C2O (centres undefined)	1
O=C1NCCCC2c3cc(O)c4ccccc4c3OC12N1CCCCC1 (centres undefined)	52*	HIV RNase H inh-2=15
COc1ccc(Cc2nnc(SCC(=O)Nc3nc(C)cs3)o2)cc1	-1
Cn1c(-c2ccc3c(c2)OCO3)cnc1NC(=O)CCC(=O)NCCc1ccccc1	84*	HIV RNase H inh-2=42
Cc1cc(C)nc(SCC(=O)N2CCCCC2)n1	-30
O=C(CSc1ncn[nH]1)Nc1ccc(Cl)c(Cl)c1	-15
COC(=O)c1ccccc1NC(=O)CNC(=O)c1ccco1	-3
Cc1cnc(-c2nnc(N(C)C(=O)c3ccncc3)s2)cn1	-7
Nc1c(C(=O)N2CCOCC2)sc(=S)n1-c1ccccc1	95*	HIV RNase H inh-2=65*
SMILES	HIV RNase H inh-1	others
CC1CCN(S(=O)(=O)c2ccc(NC(=O)Cn3nnc(-c4ccccc4F)n3)cc2)CC1	69*	HIV RNase H inh-2=39
CCOc1ccc(C2SCC(=O)Nc3c2c(=O)[nH]n3C2CCCCCC2)cc1 (centres undefined)	58*	HIV RNase H inh-2=4
CCCCN(C)CCCNC(=O)Cn1c(=O)sc2ccccc21	-10
COc1ccc(OC)c(-c2nc(C(N)=O)c3[nH]c(=O)n(-c4ccc(F)cc4)c3n2)c1	-1
COCCCn1c(SCC(=O)OC2CCCCC2)nnc1-c1ccco1	-3
COc1ccc(-c2cc(C(F)(F)F)n3nc(C(=O)NCc4ccco4)cc3n2)cc1	-5
Cn1c(=O)c2cc(S(=O)(=O)N3CCOCC3)ccc2n(C)c1=O	-11
CCc1ccccc1N1C[C@@]23C=C[C@@H](O2)C(C(=O)OCC(C)C)[C@H]3C1=O (some centres undefined)	-7
O=C(CN(Cc1cccs1)C(=O)CNC(=O)c1ccco1)NC1CCCCC1	-9
O=c1[nH]c(CSc2nnc(NCCCN3CCOCC3)s2)nc2cc(Cl)ccc12	44
Cc1ccc2cc(CCNC(=O)c3ccco3)c(=O)[nH]c2c1	2
COc1ccc(C2/C(=C(/O)c3ccc(F)cc3)C(=O)C(=O)N2CCCN(C)C)cc1 (centres undefined)	1
COc1cc(-c2nnc(CSc3nnc4nc(C)cc(C)n34)o2)cc(OC)c1OC	-6
CCc1ccc2[nH]c(=O)c(CN(Cc3ccc4c(c3)OCO4)C(=O)c3ccco3)cc2c1	58*	HIV RNase H inh-2=20
O=C(c1ccc2c(c1)OCO2)N1CCN(c2ccccc2)CC1	-7
COc1ccc(S(=O)(=O)N(CC(=O)N2CCOCC2)c2cc(Cl)ccc2OC)cc1OC	-7
COc1ccc(C2SCC(=O)Nc3c2c(=O)[nH]n3C2CCCCCC2)cc1OC (centres undefined)	0
CCNC(=O)[C@@H]1CCCN1C(=O)[C@H](CCCN=C(N)N)NC(=O)[C@H](CC(C)C)NC(=O)[C@@H](CC(C)C)NC(=O)[C@H](Cc1ccc(O)cc1)NC(=O)[C@H](CO)NC(=O)[C@H](Cc1c[nH]c2ccccc12)NC(=O)[C@H](Cc1cnc[nH]1)NC(=O)[C@@H]1CCC(=O)N1	20
O=C(CSc1nc2c([nH]c3ccccc32)c(=O)n1-c1ccccc1)N1CCOCC1	4
COC(=O)c1ccc2c(=O)n(CCN3CCOCC3)c(SCC(=O)NC3CCCCC3)nc2c1	-4
COc1ccc(Br)cc1C1NC(=O)c2c(sc3c2CCN(C)C3)N1 (centres undefined)	-2
CCOC(=O)c1sc2nc(N3CCOCC3)c3c(c2c1N)CCCC3	-3
O=C(CSc1nnnn1-c1ccc2c(c1)OCCO2)OC1CCCCC1	87*	HIV RNase H inh-2=28
COc1cc(-c2nn3c(C4CCCCC4)nnc3s2)cc(OC)c1OC	75*	HIV RNase H inh-2=29
CCCc1nnc(NC(=O)Cn2c(=O)sc3ccccc32)s1	76*	HIV RNase H inh-2=18
SMILES	HIV RNase H inh-1	others
CCCOc1ccc(/C(O)=C2\C(=O)C(=O)N(CCCN(C)C)C23C(=O)N(C)c2ccccc23)cc1 (centres undefined)	-8
COc1ccc(OC)c(CCNC(=O)Cn2sc3nc(C)cc(C)c3c2=O)c1	97*	HIV RNase H inh-2=57*
O=C(NC1CCCCC1)c1nc2c(nnn2Cc2ccccc2Cl)c(=O)[nH]1	2
CCOC(=O)N1CC=C2C(C#N)=C(N)C(C#N)(C#N)[C@H](c3ccccc3OCC)[C@H]2C1	29
CC(C)c1nc(SCc2c(F)cccc2Cl)c2c(=O)n(C)c(=O)n(C)c2n1	-16
c1c2c(cc3sc(N4CCCCC4)nc13)OCO2	9
CC1CCN(S(=O)(=O)c2ccc(NC(=O)CN3CCN(c4ccccc4)CC3)cc2)CC1	36
CCCn1c(NC(=O)c2ccc(Cl)c(S(=O)(=O)N3CCCC3)c2)nc2ccccc21	13
CCOC(=O)N1CCN(C(=O)c2cnn3c(C(F)F)cc(-c4ccc(C)cc4)nc23)CC1	-10
COc1ccccc1-c1cn(S(=O)(=O)c2ccc(F)cc2)nc1N	-3
O=C(CCSCCC(=O)NCc1ccco1)NCc1ccco1	77*	HIV RNase H inh-2=47*
O=C(CCS(=O)(=O)Cc1ccccc1)NCC1CCCO1 (centres undefined)	-9
Cn1nnnc1SCC(=O)N1CCN(c2cccc(Cl)c2)CC1	-5
CC(NC(=O)C1CCCN(S(=O)(=O)c2cnc[nH]2)C1)c1ccccc1 (centres undefined)	-3
O=C(Cc1cccs1)N(Cc1ccco1)C1(C(=O)NC2CCCC2)CCCCC1	1
c1ccc(-n2nnc3c(N4CCOCC4)ncnc32)cc1	67*	HIV RNase H inh-2=15
CC1CCN(C(=O)CSc2nnc(-c3cc4ccccc4cc3O)n2Cc2ccco2)CC1	17
COc1ccc(CCNC(=O)CSc2nnnn2-c2ccccc2OC)cc1OC	-12
CN(C(=O)c1cccc(C#N)c1)c1nnc(-c2cnccn2)s1	-9
COc1ccccc1-c1nnc(SCC(=O)N2CCOCC2)o1	-4
COc1ccc(-c2nnnn2CCc2ccccc2)cc1	-19
O=C(Nc1ccc(Nc2ccccc2)cc1)c1ccco1	-7
CC(C)n1c(SCC(=O)N2CCCc3ccccc32)nc2c1c(=O)n(C)c(=O)n2C	-16
COc1ccc(S(=O)(=O)Nc2ccc(O)c3ccccc23)cc1	92*	HIV RNase H inh-2=57*
Cc1cc(NC(=O)CSc2nc(-c3ccc(F)cc3)cs2)no1	-2
CCCC(=O)N(C)c1nnc(-c2ccc(OC)cc2)s1	32
O=C(CSc1nnc(-c2ccc(F)cc2)o1)c1ccc2c(c1)OCCO2	59*	HIV RNase H inh-2=?
